This passage reports binding signal results from article PMC7862700, “An all-to-all approach to the identification of sequence-specific readers for epigenetic DNA modifications on cytosine”.

Test in all cases: DAPPL (digital affinity profiling via proximity ligation, sequencing); 10 mM Tris-HCl pH 7.5, 50 mM NaCl, 1 mM DTT, 4% glycerol, room temperature, 30 min; GST-TFs on glutathione beads, 16-mer random dsDNA library, 0.1% formaldehyde crosslink after washing; high values mean tight binding
The target of one assay is T1, FEV (Homo sapiens, UniProt Q99581 1-238).
T1 sequence: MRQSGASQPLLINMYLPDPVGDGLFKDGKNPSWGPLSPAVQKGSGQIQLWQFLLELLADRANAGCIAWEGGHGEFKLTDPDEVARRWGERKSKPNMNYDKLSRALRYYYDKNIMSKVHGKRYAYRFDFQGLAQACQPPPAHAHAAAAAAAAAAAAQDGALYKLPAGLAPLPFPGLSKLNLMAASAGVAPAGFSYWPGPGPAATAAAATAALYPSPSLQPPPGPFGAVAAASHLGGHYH
To be noted: protein: recombinant; tags: N-terminal GST; dsDNA, one strand shown. The procedure, abridged: (§1)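 Binding signal is given per hexamer as its read frequency for a factor divided by its frequency in the tag-only sample. GST-fused human transcription factors were expressed in yeast, captured on glutathione beads, barcoded with DNA and pooled with that sample, then incubated with 200 nmole of a 16-mer random double-stranded DNA library in Tris/NaCl/DTT/glycerol buffer for 30 min at room temperature. The pools were then washed, crosslinked, proximity-ligated, amplified by PCR and sequenced on an Illumina NextSeq500.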

A further assay deals with ETV5 (Homo sapiens, UniProt P41161 1-510). To be noted: protein: recombinant; tags: N-terminal GST; dsDNA, one strand shown. The procedure, abridged:
as §1

The target of a further assay is HSF1 (Homo sapiens, UniProt Q00613 1-529). To be noted: protein: recombinant; tags: N-terminal GST; chain copies: 3; dsDNA, one strand shown. The procedure, abridged:
as §1

In another assay the target is T2, SPIC (Homo sapiens, UniProt Q8N5J4 1-248).
T2 sequence: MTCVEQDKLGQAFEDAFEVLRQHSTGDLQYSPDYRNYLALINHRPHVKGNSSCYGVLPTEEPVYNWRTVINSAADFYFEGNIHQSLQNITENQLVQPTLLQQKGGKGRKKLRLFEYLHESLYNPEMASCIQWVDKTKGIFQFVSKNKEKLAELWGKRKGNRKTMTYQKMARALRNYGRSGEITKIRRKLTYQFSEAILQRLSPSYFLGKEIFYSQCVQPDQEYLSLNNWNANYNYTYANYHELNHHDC
To be noted: protein: recombinant; tags: N-terminal GST; dsDNA, one strand shown. The gist of the method:
as §1

A further assay addresses ELF4 (Homo sapiens, UniProt Q99607 1-663). The conditions noted are these: protein: recombinant; tags: N-terminal GST; dsDNA, one strand shown. The procedure, abridged: as §1
For the next assay, the target named is T3, ELK4 (Homo sapiens, UniProt P28324-2 1-405).
T3 sequence: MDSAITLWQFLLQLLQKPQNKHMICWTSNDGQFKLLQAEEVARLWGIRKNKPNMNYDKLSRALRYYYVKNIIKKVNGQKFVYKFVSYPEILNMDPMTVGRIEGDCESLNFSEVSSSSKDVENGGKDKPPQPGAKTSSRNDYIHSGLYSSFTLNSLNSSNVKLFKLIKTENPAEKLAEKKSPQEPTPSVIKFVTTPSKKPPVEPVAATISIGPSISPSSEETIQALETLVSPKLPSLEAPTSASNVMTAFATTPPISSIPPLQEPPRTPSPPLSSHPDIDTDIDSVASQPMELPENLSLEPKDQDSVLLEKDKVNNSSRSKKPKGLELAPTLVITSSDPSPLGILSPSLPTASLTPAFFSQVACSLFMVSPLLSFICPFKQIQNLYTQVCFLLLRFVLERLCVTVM
To be noted: protein: recombinant; tags: N-terminal GST; dsDNA, one strand shown. The procedure, abridged:
as §1

A further assay concerns the target T4, ETV2 (Homo sapiens, UniProt O00321 1-342).
T4 sequence: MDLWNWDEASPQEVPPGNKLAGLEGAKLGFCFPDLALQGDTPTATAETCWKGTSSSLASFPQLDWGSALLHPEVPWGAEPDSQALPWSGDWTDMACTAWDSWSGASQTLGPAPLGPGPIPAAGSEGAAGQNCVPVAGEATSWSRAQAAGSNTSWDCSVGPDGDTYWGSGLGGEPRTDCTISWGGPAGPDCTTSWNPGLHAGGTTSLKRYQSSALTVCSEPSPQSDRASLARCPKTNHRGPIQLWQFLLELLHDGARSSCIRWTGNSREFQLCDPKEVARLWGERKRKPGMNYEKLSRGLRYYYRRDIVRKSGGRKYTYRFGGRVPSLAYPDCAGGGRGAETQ
To be noted: protein: recombinant; tags: N-terminal GST; dsDNA, one strand shown. The gist of the method:
as §1

For a further assay, the target named is T5, ELF3 (Homo sapiens, UniProt P78545 1-371).
T5 sequence: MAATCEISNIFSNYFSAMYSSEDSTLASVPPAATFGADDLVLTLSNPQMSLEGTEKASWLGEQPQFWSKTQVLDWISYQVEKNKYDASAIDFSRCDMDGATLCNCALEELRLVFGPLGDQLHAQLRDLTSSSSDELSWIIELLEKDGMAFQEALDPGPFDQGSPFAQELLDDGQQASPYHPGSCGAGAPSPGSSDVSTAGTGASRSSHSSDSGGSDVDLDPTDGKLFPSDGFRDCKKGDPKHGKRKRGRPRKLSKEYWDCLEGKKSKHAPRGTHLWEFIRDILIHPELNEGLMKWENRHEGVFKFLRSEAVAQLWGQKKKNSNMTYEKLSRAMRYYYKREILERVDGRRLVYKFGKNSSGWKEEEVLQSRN
The conditions noted are these: protein: recombinant; tags: N-terminal GST; dsDNA, one strand shown. The gist of the method: as §1

A further assay has as its target CRX (Homo sapiens, UniProt O43186 1-299). The conditions noted are these: protein: recombinant; tags: N-terminal GST; dsDNA, one strand shown. The procedure, abridged:
as §1

The target of the next assay is ETV1 (Homo sapiens, UniProt P50549 1-477). To be noted: protein: recombinant; tags: N-terminal GST; dsDNA, one strand shown. The procedure, abridged: as §1
Sequence of ETV1 (P50549 whole entry): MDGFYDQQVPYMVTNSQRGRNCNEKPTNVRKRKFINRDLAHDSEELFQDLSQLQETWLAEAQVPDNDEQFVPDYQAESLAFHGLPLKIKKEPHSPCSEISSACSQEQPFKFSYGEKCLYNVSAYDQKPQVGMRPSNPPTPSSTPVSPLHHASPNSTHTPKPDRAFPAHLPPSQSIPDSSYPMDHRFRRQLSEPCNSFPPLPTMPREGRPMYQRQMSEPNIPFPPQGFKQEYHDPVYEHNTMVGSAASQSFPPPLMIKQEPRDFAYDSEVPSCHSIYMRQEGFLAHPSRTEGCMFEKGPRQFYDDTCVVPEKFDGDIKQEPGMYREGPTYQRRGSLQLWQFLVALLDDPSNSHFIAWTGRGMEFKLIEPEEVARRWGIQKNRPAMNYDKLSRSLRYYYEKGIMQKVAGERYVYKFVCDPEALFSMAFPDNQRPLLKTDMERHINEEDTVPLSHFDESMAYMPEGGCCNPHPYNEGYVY
For another assay, the target named is T6, ERF (Homo sapiens, UniProt P50548 1-548).
T6 sequence: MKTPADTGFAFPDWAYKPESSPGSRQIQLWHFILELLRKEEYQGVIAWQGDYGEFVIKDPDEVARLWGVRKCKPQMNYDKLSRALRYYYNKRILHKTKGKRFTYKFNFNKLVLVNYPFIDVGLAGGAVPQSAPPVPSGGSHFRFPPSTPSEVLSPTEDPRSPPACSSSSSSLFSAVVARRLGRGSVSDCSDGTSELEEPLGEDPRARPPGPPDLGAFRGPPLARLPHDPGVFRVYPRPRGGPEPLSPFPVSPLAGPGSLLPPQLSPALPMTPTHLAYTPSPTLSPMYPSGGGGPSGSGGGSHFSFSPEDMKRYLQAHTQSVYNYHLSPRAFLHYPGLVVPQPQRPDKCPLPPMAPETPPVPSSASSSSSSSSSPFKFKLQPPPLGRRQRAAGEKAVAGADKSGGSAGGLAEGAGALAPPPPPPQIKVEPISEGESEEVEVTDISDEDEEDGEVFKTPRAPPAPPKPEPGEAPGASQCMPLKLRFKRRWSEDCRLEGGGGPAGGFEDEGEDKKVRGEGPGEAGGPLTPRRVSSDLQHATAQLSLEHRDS
The conditions noted are these: protein: recombinant; tags: N-terminal GST; dsDNA, one strand shown. The procedure, abridged:
as §1

For a further assay, the target named is T7, ETV3L (Homo sapiens, UniProt Q6ZN32 1-361).
T7 sequence: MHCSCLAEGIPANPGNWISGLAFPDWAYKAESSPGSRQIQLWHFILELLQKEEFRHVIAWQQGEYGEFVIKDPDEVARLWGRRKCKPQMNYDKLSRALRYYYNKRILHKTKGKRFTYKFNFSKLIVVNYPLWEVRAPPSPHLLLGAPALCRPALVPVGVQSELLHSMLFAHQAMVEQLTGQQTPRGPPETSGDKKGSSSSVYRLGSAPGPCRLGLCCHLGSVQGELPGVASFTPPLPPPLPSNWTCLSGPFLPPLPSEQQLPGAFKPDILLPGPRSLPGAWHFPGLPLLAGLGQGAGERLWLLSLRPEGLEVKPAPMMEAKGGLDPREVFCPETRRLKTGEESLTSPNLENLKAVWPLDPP
To be noted: protein: recombinant; tags: N-terminal GST; dsDNA, one strand shown. The procedure, abridged:
as §1

A further assay has as its target T8, ETS2 (Homo sapiens, UniProt P15036 1-469).
T8 sequence: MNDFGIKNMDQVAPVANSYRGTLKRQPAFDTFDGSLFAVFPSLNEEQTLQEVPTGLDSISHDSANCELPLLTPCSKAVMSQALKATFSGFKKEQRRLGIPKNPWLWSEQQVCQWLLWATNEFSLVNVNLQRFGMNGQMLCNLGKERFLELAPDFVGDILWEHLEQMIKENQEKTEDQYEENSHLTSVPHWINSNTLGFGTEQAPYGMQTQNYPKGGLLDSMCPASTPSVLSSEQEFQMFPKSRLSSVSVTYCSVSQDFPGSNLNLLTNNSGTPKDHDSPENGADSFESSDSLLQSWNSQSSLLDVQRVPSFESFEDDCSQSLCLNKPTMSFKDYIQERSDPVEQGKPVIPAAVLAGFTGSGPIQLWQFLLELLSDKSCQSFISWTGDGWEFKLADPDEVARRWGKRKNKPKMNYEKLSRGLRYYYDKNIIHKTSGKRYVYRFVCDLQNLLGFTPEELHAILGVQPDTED
The conditions noted are these: protein: recombinant; tags: N-terminal GST; dsDNA, one strand shown. The procedure, abridged: as §1

In another assay the target is T9, SPDEF (Homo sapiens, UniProt O95238 1-335).
T9 sequence: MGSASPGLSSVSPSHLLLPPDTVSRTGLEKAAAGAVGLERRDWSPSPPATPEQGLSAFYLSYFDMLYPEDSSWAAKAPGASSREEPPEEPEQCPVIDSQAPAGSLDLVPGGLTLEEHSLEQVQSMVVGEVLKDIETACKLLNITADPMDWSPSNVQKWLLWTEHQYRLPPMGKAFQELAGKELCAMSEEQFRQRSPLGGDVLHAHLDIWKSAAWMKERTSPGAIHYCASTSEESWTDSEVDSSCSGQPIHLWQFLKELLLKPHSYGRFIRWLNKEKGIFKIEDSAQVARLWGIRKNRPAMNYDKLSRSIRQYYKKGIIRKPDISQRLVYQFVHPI
The conditions noted are these: protein: recombinant; tags: N-terminal GST; dsDNA, one strand shown. The procedure, abridged: as §1

For the next assay, the target named is T10, ETV7 (Homo sapiens, UniProt Q9Y603 1-341).
T10 sequence: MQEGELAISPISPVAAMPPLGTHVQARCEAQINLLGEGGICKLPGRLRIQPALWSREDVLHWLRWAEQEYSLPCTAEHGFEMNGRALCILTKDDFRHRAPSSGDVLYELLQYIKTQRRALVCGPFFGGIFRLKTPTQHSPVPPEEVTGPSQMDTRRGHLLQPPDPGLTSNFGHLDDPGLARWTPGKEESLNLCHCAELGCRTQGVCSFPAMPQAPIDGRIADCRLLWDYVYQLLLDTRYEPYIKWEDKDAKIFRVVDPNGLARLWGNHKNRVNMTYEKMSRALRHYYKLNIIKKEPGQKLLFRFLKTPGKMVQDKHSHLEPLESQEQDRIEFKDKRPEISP
The conditions noted are these: protein: recombinant; tags: N-terminal GST; dsDNA, one strand shown. The procedure, abridged:
as §1

A further assay concerns the target T11, ELF5 (Homo sapiens, UniProt Q9UKW6-2 1-255).
T11 sequence: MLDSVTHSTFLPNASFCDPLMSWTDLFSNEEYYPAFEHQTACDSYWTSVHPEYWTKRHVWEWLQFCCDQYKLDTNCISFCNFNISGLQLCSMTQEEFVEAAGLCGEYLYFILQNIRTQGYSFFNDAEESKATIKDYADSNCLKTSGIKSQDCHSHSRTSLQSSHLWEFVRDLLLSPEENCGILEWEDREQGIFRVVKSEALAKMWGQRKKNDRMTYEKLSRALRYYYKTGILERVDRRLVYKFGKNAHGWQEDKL
To be noted: protein: recombinant; tags: N-terminal GST; dsDNA, one strand shown. The procedure, abridged: as §1

The target in another assay is T12, ETV3 (Homo sapiens, UniProt P41162-2 1-143).
T12 sequence: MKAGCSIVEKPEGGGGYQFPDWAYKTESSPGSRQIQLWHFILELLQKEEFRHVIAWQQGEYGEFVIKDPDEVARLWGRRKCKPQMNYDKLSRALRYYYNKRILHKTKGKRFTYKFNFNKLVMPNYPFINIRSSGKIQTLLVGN
The conditions noted are these: protein: recombinant; tags: N-terminal GST; dsDNA, one strand shown. The gist of the method: as §1

The target in a further assay is ETV6 (Homo sapiens, UniProt P41212 1-452). To be noted: protein: recombinant; tags: N-terminal GST; dsDNA, one strand shown. The gist of the method:
as §1

Sequence of CRX (O43186 whole entry): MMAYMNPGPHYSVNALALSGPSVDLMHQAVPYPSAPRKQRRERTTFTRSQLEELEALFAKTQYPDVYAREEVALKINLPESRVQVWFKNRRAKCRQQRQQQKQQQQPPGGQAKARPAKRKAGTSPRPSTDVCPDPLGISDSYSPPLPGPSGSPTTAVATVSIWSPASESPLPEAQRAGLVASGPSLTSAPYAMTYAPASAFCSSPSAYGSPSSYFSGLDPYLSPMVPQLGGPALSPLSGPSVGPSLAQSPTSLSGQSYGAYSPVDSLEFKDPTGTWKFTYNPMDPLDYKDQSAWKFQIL
Sequence of HSF1 (Q00613 whole entry): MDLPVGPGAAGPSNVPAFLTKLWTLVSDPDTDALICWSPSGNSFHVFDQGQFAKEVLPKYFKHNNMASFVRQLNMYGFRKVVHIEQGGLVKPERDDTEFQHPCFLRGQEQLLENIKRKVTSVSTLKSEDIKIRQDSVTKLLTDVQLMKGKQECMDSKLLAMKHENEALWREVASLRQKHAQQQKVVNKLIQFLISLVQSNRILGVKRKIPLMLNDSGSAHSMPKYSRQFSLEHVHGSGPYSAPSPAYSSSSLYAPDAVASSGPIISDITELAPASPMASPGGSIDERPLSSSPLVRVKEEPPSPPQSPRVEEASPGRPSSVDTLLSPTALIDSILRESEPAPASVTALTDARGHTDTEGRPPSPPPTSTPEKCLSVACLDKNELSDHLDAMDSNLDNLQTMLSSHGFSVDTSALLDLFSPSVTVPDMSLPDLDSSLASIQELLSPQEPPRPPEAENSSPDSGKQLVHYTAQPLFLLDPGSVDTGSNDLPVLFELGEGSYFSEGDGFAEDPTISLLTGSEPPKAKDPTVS
Sequence of ETV5 (P41161 whole entry): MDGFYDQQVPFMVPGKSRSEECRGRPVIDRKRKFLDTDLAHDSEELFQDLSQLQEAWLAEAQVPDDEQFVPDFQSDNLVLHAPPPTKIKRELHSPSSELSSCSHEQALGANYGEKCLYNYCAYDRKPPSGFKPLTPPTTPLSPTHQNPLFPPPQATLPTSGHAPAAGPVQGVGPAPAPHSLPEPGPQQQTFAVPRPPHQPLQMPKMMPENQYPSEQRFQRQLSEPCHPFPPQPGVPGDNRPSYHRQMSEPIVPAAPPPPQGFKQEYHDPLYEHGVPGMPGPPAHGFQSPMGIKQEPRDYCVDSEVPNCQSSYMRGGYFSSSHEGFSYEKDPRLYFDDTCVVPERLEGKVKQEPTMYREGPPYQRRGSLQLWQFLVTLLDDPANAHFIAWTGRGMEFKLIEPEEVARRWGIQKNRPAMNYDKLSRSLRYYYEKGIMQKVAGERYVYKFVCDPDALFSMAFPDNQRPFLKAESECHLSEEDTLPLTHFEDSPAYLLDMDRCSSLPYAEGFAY
Sequence of ETV6 (P41212 whole entry): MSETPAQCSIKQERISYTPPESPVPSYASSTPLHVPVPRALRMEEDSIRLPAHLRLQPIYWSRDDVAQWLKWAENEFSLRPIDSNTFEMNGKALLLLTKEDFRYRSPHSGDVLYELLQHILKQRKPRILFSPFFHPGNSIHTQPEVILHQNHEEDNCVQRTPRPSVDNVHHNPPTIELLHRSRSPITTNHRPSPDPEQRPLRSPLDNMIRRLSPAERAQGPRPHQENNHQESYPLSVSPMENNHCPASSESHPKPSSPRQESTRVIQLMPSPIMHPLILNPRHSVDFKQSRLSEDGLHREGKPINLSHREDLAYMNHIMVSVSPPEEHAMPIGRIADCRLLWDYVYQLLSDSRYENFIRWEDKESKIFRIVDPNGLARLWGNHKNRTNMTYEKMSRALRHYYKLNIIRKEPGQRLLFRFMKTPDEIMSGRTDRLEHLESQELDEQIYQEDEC
Sequence of ELF4 (Q99607 whole entry): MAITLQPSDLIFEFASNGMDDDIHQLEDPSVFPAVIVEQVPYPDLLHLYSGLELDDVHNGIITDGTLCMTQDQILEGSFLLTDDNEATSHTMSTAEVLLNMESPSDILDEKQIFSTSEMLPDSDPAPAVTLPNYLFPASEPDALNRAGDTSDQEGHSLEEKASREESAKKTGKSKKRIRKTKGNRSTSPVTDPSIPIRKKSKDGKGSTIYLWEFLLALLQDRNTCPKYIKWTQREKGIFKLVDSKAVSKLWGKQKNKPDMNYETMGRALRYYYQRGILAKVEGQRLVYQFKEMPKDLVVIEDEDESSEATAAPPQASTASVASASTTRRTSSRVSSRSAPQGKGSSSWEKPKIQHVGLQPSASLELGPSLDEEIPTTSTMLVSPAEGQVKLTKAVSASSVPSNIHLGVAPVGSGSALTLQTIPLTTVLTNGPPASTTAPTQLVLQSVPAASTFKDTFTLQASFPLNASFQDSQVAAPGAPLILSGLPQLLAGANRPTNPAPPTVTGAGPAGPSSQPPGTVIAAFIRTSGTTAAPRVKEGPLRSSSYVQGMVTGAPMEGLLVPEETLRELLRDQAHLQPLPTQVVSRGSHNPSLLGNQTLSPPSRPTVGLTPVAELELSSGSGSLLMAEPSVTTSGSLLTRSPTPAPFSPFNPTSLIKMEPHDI

Regarding AATTAT, the binding signal in the assay with FEV was 1.25 fold enrichment (6-mer frequency, TF over GST control); with ETV5, 1.29 fold enrichment (6-mer frequency, TF over GST control); with HSF1, 1.55 fold enrichment (6-mer frequency, TF over GST control); with SPIC it was 1.33 fold enrichment (6-mer frequency, TF over GST control); with ELF4, 1.16 fold enrichment (6-mer frequency, TF over GST control); with ELK4, 1.12 fold enrichment (6-mer frequency, TF over GST control). Also, the binding signal in the assay with ETV2 was 1.28 fold enrichment (6-mer frequency, TF over GST control); with ELF3 it was 1.27 fold enrichment (6-mer frequency, TF over GST control); in the assay with CRX, 2.05 fold enrichment (6-mer frequency, TF over GST control); with ETV1 it was 1.26 fold enrichment (6-mer frequency, TF over GST control); in the assay with ERF it was 1.15 fold enrichment (6-mer frequency, TF over GST control); with ETV3L, 1.26 fold enrichment (6-mer frequency, TF over GST control). For the same sequence, the binding signal with ETS2 is 1.27 fold enrichment (6-mer frequency, TF over GST control); with SPDEF, 1.24 fold enrichment (6-mer frequency, TF over GST control); with ETV7, 1.23 fold enrichment (6-mer frequency, TF over GST control); in the assay with ELF5, 1.24 fold enrichment (6-mer frequency, TF over GST control); with ETV3, 1.28 fold enrichment (6-mer frequency, TF over GST control); with ETV6 it was 1.2 fold enrichment (6-mer frequency, TF over GST control).
